Source: the antibiotic and cytotoxicity screens of Wong et al. (2023)
Screen size: about 39,000 compounds; about 1,500 (3.8%) were called active. For the sample, actives were picked, then their nearest neighbours and some compounds at random.

System: HSkMC (human skeletal muscle cells)
Assay: cytotoxicity call (relative viability < 0.9)
Conditions: 10 µM

Q: Which cytotoxicity call does the source give for `Cc1ccc(S(=O)(=O)Nc2ccc3c(c2)CC(=O)N([C@H](C)CO)C[C@H](C)[C@@H](CN(C)Cc2ccc(Oc4ccccc4)cc2)O3)cc1` here?
A: Its cytotoxicity call is “inactive”.

Q: With `O=C(N[C@@H](c1ccc(-c2ccccc2)cc1)c1cnccn1)C1CCN(CCCOc2ccccc2)CC1` as the compound, how does the cytotoxicity call read?
A: Its cytotoxicity call is “inactive”.

Q: For `C[C@@H]1CN([C@H](C)CO)C(=O)c2cc(NC(=O)Nc3ccc(F)cc3)ccc2O[C@@H]1CN(C)Cc1ccc(C(=O)Nc2ccccc2N)cc1`, which cytotoxicity call is on record?
A: The cytotoxicity call was “inactive”.

Q: `C[C@@H]1CN([C@@H](C)CO)C(=O)c2cc(NC(=O)Nc3ccc(C(F)(F)F)cc3)ccc2O[C@@H](C)CCCCO[C@H]1CN(C)S(=O)(=O)c1cn(C)cn1` was tested. Which cytotoxicity call did it give?
A: Its cytotoxicity call is “inactive”.

Q: With `O=c1cc(-c2ccccc2)[nH]c(=O)[nH]1` as the compound, how does the cytotoxicity call read?
A: Its cytotoxicity call is “inactive”.

Q: Which cytotoxicity call does the source give for `C[C@H]1CN([C@@H](C)CO)S(=O)(=O)c2ccc(C#CC3(O)CCCC3)cc2O[C@@H]1CN(C)C(=O)Nc1cccc(F)c1` here?
A: Its cytotoxicity call is “active”.

Q: For `C[C@@H]1CCCCO[C@@H](CN(C)C(=O)c2ccccc2)[C@@H](C)CN([C@@H](C)CO)C(=O)c2cc(NC(=O)Cc3ccccc3)ccc2O1`, which cytotoxicity call is on record?
A: The cytotoxicity call was “inactive”.

Q: How did the cytotoxicity call turn out when `C[C@H]1CN([C@@H](C)CO)C(=O)c2cccc(NC(=O)Nc3ccc(C(F)(F)F)cc3)c2O[C@@H]1CN(C)C(=O)Nc1ccc(C(F)(F)F)cc1` was run?
A: Its cytotoxicity call is “active”.

Q: Which cytotoxicity call does the source give for `CC(/C=C/C(=O)NO)=C\c1ccccc1OCc1cn(-c2cccc(N(S(=O)(=O)c3ccc(C)cc3)S(=O)(=O)c3ccc(C)cc3)c2)nn1` here?
A: Its cytotoxicity call is “active”.

Q: For `COc1ccc2c3c([nH]c2c1)[C@H](CO)N(C[C@]13CCN(CC1)Cc1cc(on1)-c1ccccc1)C(=O)Nc1ccc(cc1)F`, which cytotoxicity call is on record?
A: The cytotoxicity call was “active”.

Q: With `COc1ccc(CCN2C(=O)[C@@]3(c4ccc([N+](=O)[O-])cc4)CC(=O)N(CC45CC6CC(CC(C6)C4)C5)[C@@H]3c3ccc(CO)cc32)cc1` as the compound, how does the cytotoxicity call read?
A: Its cytotoxicity call is “inactive”.

Q: How did the cytotoxicity call turn out when `C[C@H]1CN([C@@H](C)CO)C(=O)c2cc(NC(=O)Nc3ccc(F)cc3)ccc2O[C@@H]1CN(C)CC1CCCCC1` was run?
A: Its cytotoxicity call is “inactive”.

Q: Which cytotoxicity call does the source give for `COCCOC(=O)N1C(=O)[C@@]2(c3cc(C#CCC(C(=O)OC)C(=O)OC)ccc31)[C@H](C(=O)N1CCc3cc(OC)c(OC)cc3C1)[C@H]1C(=O)O[C@H](c3ccccc3)[C@H](c3ccccc3)N1[C@@H]2c1ccccc1OCCO` here?
A: Its cytotoxicity call is “inactive”.

Q: For `C[C@H]1CN([C@@H](C)CO)C(=O)c2cc(NC(=O)C3CCCCC3)ccc2O[C@@H]1CN(C)Cc1ccc(Cl)c(Cl)c1`, which cytotoxicity call is on record?
A: The cytotoxicity call was “inactive”.

Q: Which cytotoxicity call does the source give for `Cc1ccccc1S(=O)(=O)N1C[C@H](O)COC[C@H]2O[C@@H](CC(=O)NCc3ccccc3Cl)CC[C@@H]21` here?
A: Its cytotoxicity call is “inactive”.

Q: How did the cytotoxicity call turn out when `COc1cccc(Nc2ncnn3ccc(CN4CC[C@@H](N)[C@H](O)C4)c23)c1` was run?
A: Its cytotoxicity call is “inactive”.

Q: With `C[C@@H]1CN([C@@H](C)CO)C(=O)c2cccc(NC(=O)c3ccncc3)c2O[C@@H]1CN(C)S(=O)(=O)c1cccs1` as the compound, how does the cytotoxicity call read?
A: The cytotoxicity call was “inactive”.

Q: How did the cytotoxicity call turn out when `CCCN(C)C[C@H]1OCCCC[C@H](C)Oc2ccc(NS(=O)(=O)c3cn(C)cn3)cc2C(=O)N([C@H](C)CO)C[C@H]1C` was run?
A: Its cytotoxicity call is “inactive”.

Q: Which cytotoxicity call does the source give for `C[C@@H]1O[C@@H](O[C@H]2[C@H](O[C@H]3[C@H](O)[C@@H](O[C@@H]4O[C@H](CO)[C@@H](O[C@@H]5O[C@H](CO)[C@H](O)[C@H]5O)[C@H](O)[C@H]4O)[C@H](O[C@H]4CC[C@]5(C)[C@H]6CC[C@]78OC[C@@]9(CCC(C)(C)C[C@@H]97)[C@H](O)C[C@@]8(C)[C@]6(C)CC[C@H]5C4(C)C)O[C@@H]3C(=O)O)O[C@H](CO)[C@H](O)[C@@H]2O)[C@H](O)[C@H](O)[C@H]1O` here?
A: The cytotoxicity call was “inactive”.

Q: For `C=C(CO)C(=O)O[C@H]1C[C@@]2(C)OC(=O)/C(=C/C)[C@]2(O)CC[C@@]2(C)CC(=O)[C@]1(C(=C)C(=O)OC)O2`, which cytotoxicity call is on record?
A: Its cytotoxicity call is “inactive”.

Q: `Cc1ccc(S(=O)(=O)Nc2ccc3c(c2)CC(=O)N([C@@H](C)CO)C[C@@H](C)[C@H](CN(C)Cc2ccc(C(F)(F)F)cc2)O3)cc1` was tested. Which cytotoxicity call did it give?
A: Its cytotoxicity call is “inactive”.

Q: How did the cytotoxicity call turn out when `C[C@H](CO)N1C[C@H](C)[C@@H](CN(C)Cc2ccc(-c3ccccc3)cc2)Oc2ccc(NS(=O)(=O)c3ccc(Cl)cc3)cc2C1=O` was run?
A: Its cytotoxicity call is “active”.

Q: With `C[C@@H]1CN([C@H](C)CO)C(=O)CCCn2cc(nn2)CO[C@@H]1CN(C)S(=O)(=O)c1ccc(Cl)cc1` as the compound, how does the cytotoxicity call read?
A: The cytotoxicity call was “inactive”.

Q: How did the cytotoxicity call turn out when `O=C(C[C@@H]1CC[C@H]2[C@@H](COC[C@@H](O)CN2S(=O)(=O)c2ccccc2)O1)NCCN1CCCC1` was run?
A: The cytotoxicity call was “inactive”.

Q: For `C[C@@H]1CCCCO[C@H](CN(C)C(=O)Cc2ccccc2)[C@@H](C)CN([C@H](C)CO)C(=O)c2cc(NC(=O)Nc3ccc(C(F)(F)F)cc3)ccc2O1`, which cytotoxicity call is on record?
A: The cytotoxicity call was “inactive”.

Q: With `CC(C)NC(=O)N(C)C[C@@H]1Oc2ccc(NS(=O)(=O)c3ccccc3)cc2CC(=O)N([C@@H](C)CO)C[C@@H]1C` as the compound, how does the cytotoxicity call read?
A: Its cytotoxicity call is “inactive”.

Q: With `Cc1noc(C)c1NC(=O)Nc1ccc2c(c1)C(=O)N([C@H](C)CO)C[C@H](C)[C@@H](CN(C)C(=O)Nc1ccc3c(c1)OCO3)OCCCC[C@H](C)O2` as the compound, how does the cytotoxicity call read?
A: The cytotoxicity call was “inactive”.

Q: For `N#C[C@H]1N[C@@H](CO)[C@@H]1c1ccccc1`, which cytotoxicity call is on record?
A: The cytotoxicity call was “inactive”.

Q: `C[C@@H]1CNC[C@H](C)N1` was tested. Which cytotoxicity call did it give?
A: The cytotoxicity call was “inactive”.

Q: Which cytotoxicity call does the source give for `C[C@H](CO)N1C[C@H](C)[C@H](CN(C)C(=O)Nc2ccc(C(F)(F)F)cc2)Oc2ccc(NS(C)(=O)=O)cc2C1=O` here?
A: Its cytotoxicity call is “inactive”.

Q: For `C[C@H]1CN([C@@H](C)CO)C(=O)c2cc(NC(=O)Nc3ccc4c(c3)OCO4)ccc2O[C@H]1CN(C)Cc1ccc(Cl)c(Cl)c1`, which cytotoxicity call is on record?
A: The cytotoxicity call was “inactive”.

Q: How did the cytotoxicity call turn out when `C=CC(C)(C)c1[nH]c2ccccc2c1C1=C(O)C(=O)C(c2c[nH]c3c(CC=C(C)C)cccc23)=C(O)C1=O` was run?
A: The cytotoxicity call was “active”.

Q: For `COc1ccc(NC(=O)Nc2ccc3c(c2)C(=O)N([C@H](C)CO)C[C@@H](C)[C@H](CN(C)Cc2ccc(Cl)c(Cl)c2)OCCCC[C@@H](C)O3)cc1`, which cytotoxicity call is on record?
A: Its cytotoxicity call is “active”.

Q: How did the cytotoxicity call turn out when `Cc1noc(C)c1NC(=O)Nc1cccc2c1O[C@@H](CN(C)C(=O)Nc1ccc(C(F)(F)F)cc1)[C@H](C)CN([C@H](C)CO)C2=O` was run?
A: The cytotoxicity call was “inactive”.

Q: For `C[C@H](CO)N1C[C@H](C)[C@@H](CN(C)C(=O)Nc2ccc(F)cc2)Oc2ccc(NC(=O)Cn3cnnn3)cc2C1=O`, which cytotoxicity call is on record?
A: Its cytotoxicity call is “inactive”.

Q: Which cytotoxicity call does the source give for `COc1cc(N2CCC(N)CC2)ccc1Nc1ncc(Cl)c(-c2c[nH]c3ccccc23)n1` here?
A: Its cytotoxicity call is “active”.

Q: For `C=CCN1C(=O)[C@@]2(O[C@@H](CCn3cc([C@H](O)c4ccccc4)nn3)[C@H]([Si](C)(C)c3ccc(OC)cc3)[C@H]2C)c2cc(N3C(=O)c4cccc5cccc3c45)ccc21`, which cytotoxicity call is on record?
A: Its cytotoxicity call is “inactive”.

Q: For `C[C@@H]1CN([C@H](C)CO)C(=O)c2cc(NC(=O)c3ccncc3)ccc2O[C@H]1CN(C)Cc1ccc(Oc2ccccc2)cc1`, which cytotoxicity call is on record?
A: The cytotoxicity call was “inactive”.

Q: With `CC(C)[C@@H](N)c1ncnn1C` as the compound, how does the cytotoxicity call read?
A: Its cytotoxicity call is “inactive”.

Q: `Cc1ccc(S(=O)(=O)Nc2ccc3c(c2)C(=O)N([C@H](C)CO)C[C@H](C)[C@@H](CN(C)Cc2ccncc2)OCCCC[C@H](C)O3)cc1` was tested. Which cytotoxicity call did it give?
A: The cytotoxicity call was “inactive”.

Q: For `CC(C)NC(=O)N(C)C[C@@H]1Oc2ccc(NC(=O)NC3CCCCC3)cc2C(=O)N([C@H](C)CO)C[C@@H]1C`, which cytotoxicity call is on record?
A: The cytotoxicity call was “inactive”.

Q: With `COc1ccc(CN(C)C[C@H]2OCCCC[C@H](C)Oc3ccc(NC(=O)Nc4ccc5c(c4)OCO5)cc3C(=O)N([C@@H](C)CO)C[C@H]2C)cc1` as the compound, how does the cytotoxicity call read?
A: The cytotoxicity call was “inactive”.

Q: For `COc1cccc(C(=O)Nc2ccc3c(c2)C(=O)N(C)[C@H]2CC[C@H](CC(=O)Nc4ccc5c(c4)CCCC5)O[C@@H]2CO3)c1`, which cytotoxicity call is on record?
A: The cytotoxicity call was “inactive”.

Q: How did the cytotoxicity call turn out when `Cc1ccc(S(=O)(=O)Nc2ccc3c(c2)C(=O)N([C@H](C)CO)C[C@H](C)[C@@H](CN(C)C(=O)CCC(F)(F)F)OCCCC[C@H](C)O3)cc1` was run?
A: Its cytotoxicity call is “inactive”.

Q: For `COc1ccc2c3c([nH]c2c1)[C@@H](CO)N(Cc1ccc(cc1)Cl)C[C@]13CN(CCc2ccccc2)C1`, which cytotoxicity call is on record?
A: The cytotoxicity call was “active”.

Q: How did the cytotoxicity call turn out when `C[C@@H]1CCCCO[C@H](CN(C)C(=O)NC2CCCCC2)[C@@H](C)CN([C@@H](C)CO)C(=O)c2cc(NC(=O)C3CCCCC3)ccc2O1` was run?
A: Its cytotoxicity call is “inactive”.

Q: How did the cytotoxicity call turn out when `O=C(C[C@@H]1C[C@H]2c3cc(NS(=O)(=O)c4ccc(F)cc4)ccc3O[C@H]2[C@@H](CO)O1)NC1CCCCC1` was run?
A: Its cytotoxicity call is “inactive”.

Q: Which cytotoxicity call does the source give for `C=c1[nH]/c(=C\c2ccc(F)cc2)c(=O)o1` here?
A: The cytotoxicity call was “inactive”.

Q: For `C[C@@H]1CN([C@@H](C)CO)C(=O)Cc2cc(NS(=O)(=O)c3ccc(Cl)cc3)ccc2O[C@H]1CN(C)Cc1ccc(C(F)(F)F)cc1`, which cytotoxicity call is on record?
A: The cytotoxicity call was “inactive”.

Q: Which cytotoxicity call does the source give for `C[C@@H]1CCCCO[C@H](CN(C)CC2CCCCC2)[C@H](C)CN([C@@H](C)CO)C(=O)c2cc(NC(=O)Nc3ccc(F)cc3)ccc2O1` here?
A: The cytotoxicity call was “inactive”.

Q: With `O=C(N[C@@H]1CC[C@@H](CC(=O)N2CCOCC2)O[C@H]1CO)c1ccccn1` as the compound, how does the cytotoxicity call read?
A: Its cytotoxicity call is “inactive”.

Q: How did the cytotoxicity call turn out when `C=C(C)C1CCC2(C)CCC3(C)C(CCC4C5(C)CCC(O)C(C)(C)C5CCC43C)C12` (stereo not given) was run?
A: Its cytotoxicity call is “inactive”.

Q: How did the cytotoxicity call turn out when `CC(C)(C)[S@@](=O)N1Cc2cc(C(=O)N[C@H]3CCN(Cc4ccccc4)C3)nc(-c3cccc(-c4ccncc4)c3)c2[C@H]1CCO` was run?
A: The cytotoxicity call was “inactive”.

Q: With `Cc1noc(C)c1NC(=O)Nc1ccc2c(c1)C(=O)N([C@@H](C)CO)C[C@H](C)[C@H](CN(C)S(=O)(=O)c1ccc(F)cc1)OCCCC[C@@H](C)O2` as the compound, how does the cytotoxicity call read?
A: Its cytotoxicity call is “inactive”.

Q: How did the cytotoxicity call turn out when `CC1=C(C)C(=O)C(C(CCCCCC(=O)O)c2ccccc2)=C(C)C1=O` (stereo not given) was run?
A: The cytotoxicity call was “inactive”.

Q: `CCCCCCCCCC[C@@H](O)[C@H]1C=C[C@@H]2C(=O)N(c3ccccc3)C(=O)[C@@H]2N1Nc1ccc([N+](=O)[O-])cc1` was tested. Which cytotoxicity call did it give?
A: The cytotoxicity call was “active”.

Q: Which cytotoxicity call does the source give for `C[C@H](CO)N1C[C@H](C)[C@@H](CN(C)Cc2ccccc2)OCCCC[C@H](C)Oc2ccc(NC(=O)Nc3ccc4c(c3)OCO4)cc2C1=O` here?
A: The cytotoxicity call was “inactive”.

Q: How did the cytotoxicity call turn out when `C[C@H]1CN([C@@H](C)CO)C(=O)c2cc(NS(=O)(=O)c3cn(C)cn3)ccc2O[C@H]1CN(C)C(=O)Nc1ccccc1` was run?
A: The cytotoxicity call was “inactive”.

Q: Which cytotoxicity call does the source give for `CC(C)C[C@H]1NC(=O)[C@@H](CCCN)NC(=O)[C@H](C(C)C)NC(=O)[C@H]2CCCN2C(=O)[C@@H](Cc2ccccc2)NC(=O)[C@@H](CC(C)C)NC(=O)[C@@H](CCCN)NC(=O)[C@H](C(C)C)NC(=O)[C@H]2CCCN2C(=O)[C@@H](Cc2ccccc2)NC1=O` here?
A: The cytotoxicity call was “active”.

Q: How did the cytotoxicity call turn out when `C[C@H]1CN([C@@H](C)CO)C(=O)c2cccc(NC(=O)Nc3ccc4c(c3)OCO4)c2O[C@@H]1CN(C)Cc1ccc(C(F)(F)F)cc1` was run?
A: The cytotoxicity call was “inactive”.
